According to PMC7862700, “An all-to-all approach to the identification of sequence-specific readers for epigenetic DNA modifications on cytosine”:

What was measured:
Experiment in all cases: DAPPL (digital affinity profiling via proximity ligation, sequencing); 10 mM Tris-HCl pH 7.5, 50 mM NaCl, 1 mM DTT, 4% glycerol, room temperature, 30 min; GST-TFs on glutathione beads, 16-mer random dsDNA library, 0.1% formaldehyde crosslink after washing; high values mean tight binding
[1] = biological target: T1, FLI1 (Homo sapiens, UniProt Q01543 1-452); conditions: protein: recombinant; tags: N-terminal GST; dsDNA, one strand shown
T1 sequence: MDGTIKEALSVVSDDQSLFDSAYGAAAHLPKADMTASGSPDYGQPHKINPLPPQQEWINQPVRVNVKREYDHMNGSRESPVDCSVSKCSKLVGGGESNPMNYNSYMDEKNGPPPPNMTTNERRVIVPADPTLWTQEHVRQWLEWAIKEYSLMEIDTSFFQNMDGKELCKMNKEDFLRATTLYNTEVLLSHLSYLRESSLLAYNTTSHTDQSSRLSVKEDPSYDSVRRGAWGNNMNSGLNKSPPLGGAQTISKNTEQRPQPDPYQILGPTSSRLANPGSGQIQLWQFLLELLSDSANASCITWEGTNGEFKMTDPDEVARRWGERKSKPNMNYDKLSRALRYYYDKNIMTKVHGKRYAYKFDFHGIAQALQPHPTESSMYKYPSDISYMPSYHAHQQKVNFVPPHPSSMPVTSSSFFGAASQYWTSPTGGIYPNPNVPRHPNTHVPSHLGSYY
Method in brief: (§1)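 Yeast served to express human transcription factors as GST fusions, which were then captured on glutathione beads and labelled with DNA barcodes. Pooled with a tag-only sample, they were incubated with 200 nmole of a 16-mer random double-stranded DNA library for 30 min at room temperature in Tris/NaCl/DTT/glycerol buffer, washed, crosslinked with 0.1% formaldehyde, ligated by proximity, amplified by PCR and sequenced. Dividing each hexamer's read frequency for a factor by its frequency for the tag-only sample gives the binding signal.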

[2] = biological target: T2, ELK1 (Homo sapiens, UniProt P19419 1-428); conditions: protein: recombinant; tags: N-terminal GST; dsDNA, one strand shown
T2 sequence: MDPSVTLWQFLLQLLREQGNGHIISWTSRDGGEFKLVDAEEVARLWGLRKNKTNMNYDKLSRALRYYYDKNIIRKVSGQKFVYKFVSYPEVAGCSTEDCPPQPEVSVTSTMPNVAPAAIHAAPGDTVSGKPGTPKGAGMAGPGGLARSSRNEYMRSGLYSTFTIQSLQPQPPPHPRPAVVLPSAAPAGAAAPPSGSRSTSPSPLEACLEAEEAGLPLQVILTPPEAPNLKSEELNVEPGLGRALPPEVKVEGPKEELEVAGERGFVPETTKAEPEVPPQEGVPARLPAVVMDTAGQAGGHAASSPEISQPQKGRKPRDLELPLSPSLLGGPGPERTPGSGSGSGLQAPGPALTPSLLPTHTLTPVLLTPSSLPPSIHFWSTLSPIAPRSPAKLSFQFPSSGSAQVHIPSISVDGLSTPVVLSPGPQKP
Method in brief: as §1

[3] = biological target: T3, GABPA (Homo sapiens, UniProt Q06546 1-454); conditions: protein: recombinant; tags: N-terminal GST; dsDNA, one strand shown
T3 sequence: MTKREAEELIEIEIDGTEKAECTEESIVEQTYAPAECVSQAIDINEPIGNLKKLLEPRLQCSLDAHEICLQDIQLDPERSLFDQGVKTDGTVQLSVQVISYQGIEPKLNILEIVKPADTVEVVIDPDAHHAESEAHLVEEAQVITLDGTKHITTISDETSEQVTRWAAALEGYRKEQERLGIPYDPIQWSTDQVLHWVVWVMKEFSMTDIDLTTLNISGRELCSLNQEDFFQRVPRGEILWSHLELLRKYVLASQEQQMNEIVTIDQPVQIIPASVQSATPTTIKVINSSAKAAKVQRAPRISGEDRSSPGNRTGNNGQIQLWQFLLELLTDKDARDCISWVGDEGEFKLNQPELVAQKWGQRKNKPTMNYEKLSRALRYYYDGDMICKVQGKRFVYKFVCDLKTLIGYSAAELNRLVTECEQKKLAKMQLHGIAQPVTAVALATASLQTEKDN
Method in brief: as §1

[4] = biological target: T4, ERG (Homo sapiens, UniProt P11308 1-479); conditions: protein: recombinant; tags: N-terminal GST; dsDNA, one strand shown
T4 sequence: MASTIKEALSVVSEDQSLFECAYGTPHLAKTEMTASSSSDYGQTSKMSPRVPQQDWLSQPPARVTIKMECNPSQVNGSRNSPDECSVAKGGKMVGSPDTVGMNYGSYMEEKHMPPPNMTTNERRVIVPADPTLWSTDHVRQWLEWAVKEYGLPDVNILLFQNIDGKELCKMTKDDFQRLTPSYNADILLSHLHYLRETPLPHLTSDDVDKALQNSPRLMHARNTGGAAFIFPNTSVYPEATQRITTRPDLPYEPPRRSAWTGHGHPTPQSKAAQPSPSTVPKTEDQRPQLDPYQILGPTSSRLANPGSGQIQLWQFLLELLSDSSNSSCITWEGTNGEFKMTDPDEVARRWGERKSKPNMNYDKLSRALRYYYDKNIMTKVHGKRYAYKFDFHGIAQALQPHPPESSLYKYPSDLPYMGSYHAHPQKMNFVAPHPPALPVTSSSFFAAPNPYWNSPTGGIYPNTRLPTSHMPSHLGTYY
Method in brief: as §1

[5] = biological target: ELF1 (Homo sapiens, UniProt P32519 1-619); conditions: protein: recombinant; tags: N-terminal GST; dsDNA, one strand shown
Sequence of ELF1 (P32519 whole entry): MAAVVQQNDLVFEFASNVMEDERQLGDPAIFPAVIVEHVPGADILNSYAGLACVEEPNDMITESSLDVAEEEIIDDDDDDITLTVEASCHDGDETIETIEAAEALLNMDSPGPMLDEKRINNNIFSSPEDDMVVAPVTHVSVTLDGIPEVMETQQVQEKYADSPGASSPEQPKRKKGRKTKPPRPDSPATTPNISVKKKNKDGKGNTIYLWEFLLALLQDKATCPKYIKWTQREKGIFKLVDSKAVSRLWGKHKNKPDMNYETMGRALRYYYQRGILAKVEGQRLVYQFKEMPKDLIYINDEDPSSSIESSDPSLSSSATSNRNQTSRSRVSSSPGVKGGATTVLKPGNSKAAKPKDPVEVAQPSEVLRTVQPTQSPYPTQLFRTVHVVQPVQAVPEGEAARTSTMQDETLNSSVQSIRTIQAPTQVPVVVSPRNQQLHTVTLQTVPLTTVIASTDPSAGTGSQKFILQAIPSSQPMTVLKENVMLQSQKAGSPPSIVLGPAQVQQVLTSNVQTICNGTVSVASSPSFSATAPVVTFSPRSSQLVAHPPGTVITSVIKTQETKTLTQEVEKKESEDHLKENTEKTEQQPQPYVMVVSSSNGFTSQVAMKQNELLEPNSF
Method in brief: as §1

[6] = biological target: T5, EHF (Homo sapiens, UniProt Q9NZC4 1-300); conditions: protein: recombinant; tags: N-terminal GST; dsDNA, one strand shown
T5 sequence: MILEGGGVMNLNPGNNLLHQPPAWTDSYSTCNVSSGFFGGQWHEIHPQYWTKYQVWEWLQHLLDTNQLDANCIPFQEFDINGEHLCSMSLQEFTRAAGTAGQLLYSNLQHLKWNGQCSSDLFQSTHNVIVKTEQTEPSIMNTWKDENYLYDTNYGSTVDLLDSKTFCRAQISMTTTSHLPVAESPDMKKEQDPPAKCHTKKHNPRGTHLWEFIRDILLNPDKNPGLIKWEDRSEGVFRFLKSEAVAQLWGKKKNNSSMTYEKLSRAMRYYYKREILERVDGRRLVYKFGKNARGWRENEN
Method in brief: as §1

[7] = biological target: SPI1 (Homo sapiens, UniProt P17947 1-270); conditions: protein: recombinant; tags: N-terminal GST; dsDNA, one strand shown
Method in brief: as §1

[8] = biological target: SPIB (Homo sapiens, UniProt Q01892 1-262); conditions: protein: recombinant; tags: N-terminal GST; dsDNA, one strand shown
Sequence of SPIB (Q01892 whole entry): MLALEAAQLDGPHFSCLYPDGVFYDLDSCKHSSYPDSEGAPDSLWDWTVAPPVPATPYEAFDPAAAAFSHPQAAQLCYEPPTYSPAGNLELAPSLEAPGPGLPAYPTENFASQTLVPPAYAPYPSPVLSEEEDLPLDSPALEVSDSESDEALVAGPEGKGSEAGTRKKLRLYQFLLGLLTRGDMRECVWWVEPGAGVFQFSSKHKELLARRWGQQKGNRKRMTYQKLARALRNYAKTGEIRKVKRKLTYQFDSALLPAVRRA
Method in brief: as §1

[9] = biological target: T6, ELK3 (Homo sapiens, UniProt P41970 1-407); conditions: protein: recombinant; tags: N-terminal GST; dsDNA, one strand shown
T6 sequence: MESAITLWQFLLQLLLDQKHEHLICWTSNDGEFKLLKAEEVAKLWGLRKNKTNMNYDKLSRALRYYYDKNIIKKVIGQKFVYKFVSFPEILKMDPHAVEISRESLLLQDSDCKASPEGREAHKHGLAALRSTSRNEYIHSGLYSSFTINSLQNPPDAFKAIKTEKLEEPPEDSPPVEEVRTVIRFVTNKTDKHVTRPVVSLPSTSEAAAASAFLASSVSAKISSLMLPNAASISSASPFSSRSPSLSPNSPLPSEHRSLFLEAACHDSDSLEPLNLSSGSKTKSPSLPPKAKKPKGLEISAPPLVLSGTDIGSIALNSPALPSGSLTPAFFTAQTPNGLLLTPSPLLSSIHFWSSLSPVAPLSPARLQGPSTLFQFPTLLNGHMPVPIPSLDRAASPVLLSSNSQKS
Method in brief: as §1

[10] = biological target: T7, FEV (Homo sapiens, UniProt Q99581 1-238); conditions: protein: recombinant; tags: N-terminal GST; dsDNA, one strand shown
T7 sequence: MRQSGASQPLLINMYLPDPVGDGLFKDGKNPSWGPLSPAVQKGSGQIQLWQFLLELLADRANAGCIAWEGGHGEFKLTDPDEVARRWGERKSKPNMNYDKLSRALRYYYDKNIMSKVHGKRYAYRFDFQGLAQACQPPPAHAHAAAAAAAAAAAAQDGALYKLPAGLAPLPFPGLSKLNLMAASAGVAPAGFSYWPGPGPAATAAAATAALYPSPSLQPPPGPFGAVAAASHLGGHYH
Method in brief: as §1

[11] = biological target: ETV5 (Homo sapiens, UniProt P41161 1-510); conditions: protein: recombinant; tags: N-terminal GST; dsDNA, one strand shown
Sequence of ETV5 (P41161 whole entry): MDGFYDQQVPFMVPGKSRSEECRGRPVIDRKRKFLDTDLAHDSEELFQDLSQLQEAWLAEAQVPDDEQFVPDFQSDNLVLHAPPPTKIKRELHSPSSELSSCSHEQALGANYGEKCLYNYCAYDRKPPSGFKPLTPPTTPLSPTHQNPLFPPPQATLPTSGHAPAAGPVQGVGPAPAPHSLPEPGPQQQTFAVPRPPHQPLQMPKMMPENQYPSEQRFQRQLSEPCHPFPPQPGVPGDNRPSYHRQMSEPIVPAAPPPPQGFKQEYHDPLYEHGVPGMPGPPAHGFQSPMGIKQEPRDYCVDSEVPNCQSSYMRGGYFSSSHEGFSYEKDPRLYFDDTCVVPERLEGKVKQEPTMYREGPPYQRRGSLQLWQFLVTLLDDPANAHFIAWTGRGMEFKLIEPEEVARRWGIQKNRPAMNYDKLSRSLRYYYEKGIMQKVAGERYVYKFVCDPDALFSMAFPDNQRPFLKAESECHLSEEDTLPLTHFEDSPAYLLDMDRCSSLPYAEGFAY
Method in brief: as §1

[12] = biological target: HSF1 (Homo sapiens, UniProt Q00613 1-529); conditions: protein: recombinant; tags: N-terminal GST; chain copies: 3; dsDNA, one strand shown
Sequence of HSF1 (Q00613 whole entry): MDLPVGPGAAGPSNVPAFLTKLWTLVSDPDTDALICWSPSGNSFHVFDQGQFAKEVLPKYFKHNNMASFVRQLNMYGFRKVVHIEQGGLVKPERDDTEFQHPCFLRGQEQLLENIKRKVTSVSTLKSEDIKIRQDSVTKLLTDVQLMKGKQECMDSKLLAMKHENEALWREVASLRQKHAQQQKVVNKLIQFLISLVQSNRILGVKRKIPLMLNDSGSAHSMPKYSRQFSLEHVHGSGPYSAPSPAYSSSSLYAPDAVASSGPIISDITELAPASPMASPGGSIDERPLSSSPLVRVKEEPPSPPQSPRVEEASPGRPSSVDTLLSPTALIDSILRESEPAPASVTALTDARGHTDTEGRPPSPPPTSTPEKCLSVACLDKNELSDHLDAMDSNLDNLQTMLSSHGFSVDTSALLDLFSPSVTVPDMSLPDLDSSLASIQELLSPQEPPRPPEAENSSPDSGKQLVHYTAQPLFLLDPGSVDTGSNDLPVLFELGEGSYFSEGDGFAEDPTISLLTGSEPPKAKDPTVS
Method in brief: as §1

[13] = biological target: T8, SPIC (Homo sapiens, UniProt Q8N5J4 1-248); conditions: protein: recombinant; tags: N-terminal GST; dsDNA, one strand shown
T8 sequence: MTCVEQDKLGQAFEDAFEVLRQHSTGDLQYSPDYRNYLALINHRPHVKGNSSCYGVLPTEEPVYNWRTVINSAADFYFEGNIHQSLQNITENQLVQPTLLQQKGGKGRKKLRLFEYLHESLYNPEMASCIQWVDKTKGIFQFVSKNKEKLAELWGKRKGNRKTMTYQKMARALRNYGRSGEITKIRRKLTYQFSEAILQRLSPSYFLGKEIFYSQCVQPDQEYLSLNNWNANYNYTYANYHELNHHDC
Method in brief: as §1

[14] = biological target: ELF4 (Homo sapiens, UniProt Q99607 1-663); conditions: protein: recombinant; tags: N-terminal GST; dsDNA, one strand shown
Sequence of ELF4 (Q99607 whole entry): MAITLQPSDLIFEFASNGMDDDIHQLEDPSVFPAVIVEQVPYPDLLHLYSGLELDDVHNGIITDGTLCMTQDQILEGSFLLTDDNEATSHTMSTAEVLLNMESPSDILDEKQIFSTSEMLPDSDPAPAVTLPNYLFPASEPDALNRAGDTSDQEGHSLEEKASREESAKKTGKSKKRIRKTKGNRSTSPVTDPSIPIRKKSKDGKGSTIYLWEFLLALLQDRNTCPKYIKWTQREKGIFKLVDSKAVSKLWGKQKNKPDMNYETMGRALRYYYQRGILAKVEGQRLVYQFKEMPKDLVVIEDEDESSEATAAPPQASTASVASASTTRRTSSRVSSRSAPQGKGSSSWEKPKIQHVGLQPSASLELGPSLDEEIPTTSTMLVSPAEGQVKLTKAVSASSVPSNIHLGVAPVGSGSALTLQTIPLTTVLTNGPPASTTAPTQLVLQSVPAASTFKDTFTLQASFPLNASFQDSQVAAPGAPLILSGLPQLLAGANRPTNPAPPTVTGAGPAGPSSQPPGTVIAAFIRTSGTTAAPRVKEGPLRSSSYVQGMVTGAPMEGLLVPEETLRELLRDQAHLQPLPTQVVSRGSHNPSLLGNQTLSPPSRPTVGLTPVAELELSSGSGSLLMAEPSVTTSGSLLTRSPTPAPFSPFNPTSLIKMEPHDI
Method in brief: as §1

[15] = biological target: T9, ELK4 (Homo sapiens, UniProt P28324-2 1-405); conditions: protein: recombinant; tags: N-terminal GST; dsDNA, one strand shown
T9 sequence: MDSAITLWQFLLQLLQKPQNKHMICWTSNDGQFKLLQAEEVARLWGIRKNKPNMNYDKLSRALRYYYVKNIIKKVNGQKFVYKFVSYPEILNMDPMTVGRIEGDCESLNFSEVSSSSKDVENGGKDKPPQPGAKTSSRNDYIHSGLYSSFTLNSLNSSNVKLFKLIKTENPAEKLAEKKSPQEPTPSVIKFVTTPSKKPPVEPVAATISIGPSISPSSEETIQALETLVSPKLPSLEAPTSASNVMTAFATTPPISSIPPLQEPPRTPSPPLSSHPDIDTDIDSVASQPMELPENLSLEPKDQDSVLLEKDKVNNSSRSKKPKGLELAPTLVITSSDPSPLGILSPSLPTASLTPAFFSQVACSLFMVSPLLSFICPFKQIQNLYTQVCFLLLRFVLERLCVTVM
Method in brief: as §1

[16] = biological target: T10, ETV2 (Homo sapiens, UniProt O00321 1-342); conditions: protein: recombinant; tags: N-terminal GST; dsDNA, one strand shown
T10 sequence: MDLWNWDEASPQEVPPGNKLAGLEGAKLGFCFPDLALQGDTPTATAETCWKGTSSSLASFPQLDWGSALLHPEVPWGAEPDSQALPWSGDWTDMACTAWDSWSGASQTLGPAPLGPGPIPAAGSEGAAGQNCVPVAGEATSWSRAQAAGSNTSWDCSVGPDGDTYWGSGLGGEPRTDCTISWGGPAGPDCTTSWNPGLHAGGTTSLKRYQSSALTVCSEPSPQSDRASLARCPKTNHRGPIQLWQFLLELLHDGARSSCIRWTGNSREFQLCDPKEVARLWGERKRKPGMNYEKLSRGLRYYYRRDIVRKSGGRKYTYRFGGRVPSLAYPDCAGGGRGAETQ
Method in brief: as §1

[17] = biological target: T11, ELF3 (Homo sapiens, UniProt P78545 1-371); conditions: protein: recombinant; tags: N-terminal GST; dsDNA, one strand shown
T11 sequence: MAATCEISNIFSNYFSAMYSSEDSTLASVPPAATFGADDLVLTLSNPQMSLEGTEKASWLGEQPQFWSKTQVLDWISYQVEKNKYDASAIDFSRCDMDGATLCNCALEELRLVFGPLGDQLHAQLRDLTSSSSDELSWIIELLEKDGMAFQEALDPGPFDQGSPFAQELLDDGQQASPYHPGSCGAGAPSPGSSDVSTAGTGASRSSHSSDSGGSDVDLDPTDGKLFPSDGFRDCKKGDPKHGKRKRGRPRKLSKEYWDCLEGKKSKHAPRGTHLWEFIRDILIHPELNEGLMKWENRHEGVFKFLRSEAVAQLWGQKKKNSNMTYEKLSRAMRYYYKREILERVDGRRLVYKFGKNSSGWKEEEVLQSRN
Method in brief: as §1

[18] = biological target: CRX (Homo sapiens, UniProt O43186 1-299); conditions: protein: recombinant; tags: N-terminal GST; dsDNA, one strand shown
Sequence of CRX (O43186 whole entry): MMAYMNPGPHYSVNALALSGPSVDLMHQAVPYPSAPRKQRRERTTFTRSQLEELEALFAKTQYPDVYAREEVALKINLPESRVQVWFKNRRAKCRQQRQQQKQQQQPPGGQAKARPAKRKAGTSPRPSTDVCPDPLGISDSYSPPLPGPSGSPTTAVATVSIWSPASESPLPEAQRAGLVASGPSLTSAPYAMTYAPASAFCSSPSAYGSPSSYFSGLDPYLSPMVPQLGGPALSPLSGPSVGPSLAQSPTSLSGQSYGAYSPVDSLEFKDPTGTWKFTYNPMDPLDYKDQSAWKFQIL
Method in brief: as §1

[19] = biological target: ETV1 (Homo sapiens, UniProt P50549 1-477); conditions: protein: recombinant; tags: N-terminal GST; dsDNA, one strand shown
Sequence of ETV1 (P50549 whole entry): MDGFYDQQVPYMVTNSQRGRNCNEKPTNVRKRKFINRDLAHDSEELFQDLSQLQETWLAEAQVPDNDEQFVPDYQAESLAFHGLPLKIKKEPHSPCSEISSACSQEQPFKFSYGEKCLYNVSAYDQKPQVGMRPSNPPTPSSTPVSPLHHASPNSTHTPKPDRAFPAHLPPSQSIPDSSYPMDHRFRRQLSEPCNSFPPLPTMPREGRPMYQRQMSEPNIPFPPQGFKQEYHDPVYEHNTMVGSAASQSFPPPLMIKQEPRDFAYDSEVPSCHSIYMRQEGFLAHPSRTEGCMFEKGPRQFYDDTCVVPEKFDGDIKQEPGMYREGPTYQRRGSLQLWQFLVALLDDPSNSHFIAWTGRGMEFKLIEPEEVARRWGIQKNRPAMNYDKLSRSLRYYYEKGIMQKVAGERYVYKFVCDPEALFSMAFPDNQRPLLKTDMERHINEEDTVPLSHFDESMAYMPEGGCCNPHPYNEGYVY
Method in brief: as §1

For TACATA, the binding signal [1] was 1.18 fold enrichment (6-mer frequency, TF over GST control), the binding signal [2] was 1.19 fold enrichment (6-mer frequency, TF over GST control) and the binding signal [3] was 1.22 fold enrichment (6-mer frequency, TF over GST control). For the same sequence, the binding signal [4] was 1.24 fold enrichment (6-mer frequency, TF over GST control), the binding signal [5] was 1.18 fold enrichment (6-mer frequency, TF over GST control) and the binding signal [6] was 1.17 fold enrichment (6-mer frequency, TF over GST control). The binding signal [7] was 1.15 fold enrichment (6-mer frequency, TF over GST control), the binding signal [8] was 1.22 fold enrichment (6-mer frequency, TF over GST control) and the binding signal [9] was 1.19 fold enrichment (6-mer frequency, TF over GST control). The binding signal [10] was 1.21 fold enrichment (6-mer frequency, TF over GST control), the binding signal [11] was 1.24 fold enrichment (6-mer frequency, TF over GST control) and the binding signal [12] was 1.15 fold enrichment (6-mer frequency, TF over GST control). The binding signal [13] was 1.36 fold enrichment (6-mer frequency, TF over GST control), the binding signal [14] was 1.22 fold enrichment (6-mer frequency, TF over GST control) and the binding signal [15] was 1.22 fold enrichment (6-mer frequency, TF over GST control). For the same sequence, the binding signal [16] was 1.24 fold enrichment (6-mer frequency, TF over GST control), the binding signal [17] was 1.18 fold enrichment (6-mer frequency, TF over GST control) and the binding signal [18] was 1.27 fold enrichment (6-mer frequency, TF over GST control). For the same sequence, the binding signal [19] was 1.25 fold enrichment (6-mer frequency, TF over GST control).
